KCNQ2 inh = rat KCNQ2 potassium channel inhibitors, primary screen, cell-based, CHO-K1, FluxOR thallium flux, B-score | AID 2156, 2009 | B-score at 10 µM | 20 min; active compounds read low | hit rate 1.1% among 310,000;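 active = fluorescence ratio B-score at most minus 3 library SDs, with starting brightness B-score within 2 library SDs, cut at about -5.5 in these data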
KCNQ2 enhance = potentiators of rat KCNQ2 potassium channel; Potassium voltage-gated channel subfamily KQT member 2 (Rattus norvegicus), O88943; CHO-K1 KCNQ2, FluxOR thallium flux fluorescence; active compounds read high; B-score at 10 µM; hit rate 0.54% among 310,000; AID 2239, 2010;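 active = fluorescence ratio B-score at least 3 SD of library B-scores, with initial fluorescence B-score within 3 of them, cut at about 5.3 in these data; same plate scores as AID 2156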;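 note: B-score of peak minus minimum over baseline fluorescence ratio after K+ and Tl+ stimulus; positive B-score means potentiation of KCNQ2 with more thallium influx and brighter signal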
Kir21 confirm = mouse Kir2.1 channel blockers, retest, confirmation, cell-based, FluxOR thallium flux, duplicate; Tl flux remaining, % of negative control (active compounds read low), % at 10 µM; hit rate 41% among 2,300; Kir2.1-expressing cells, FluxOR thallium flux fluorescence; active compounds read low; shares compounds with KCNQ2 enhance; AID 2032, 2009;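 active = Primary-screen hit whose thallium flux fell at least 3 control SD below untreated wells in both duplicates, with normal baseline fluorescence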;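 note: 0% = blank wells without stimulus and 100% = stimulated no-compound controls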
Target sequence (P35561 whole entry, looked up): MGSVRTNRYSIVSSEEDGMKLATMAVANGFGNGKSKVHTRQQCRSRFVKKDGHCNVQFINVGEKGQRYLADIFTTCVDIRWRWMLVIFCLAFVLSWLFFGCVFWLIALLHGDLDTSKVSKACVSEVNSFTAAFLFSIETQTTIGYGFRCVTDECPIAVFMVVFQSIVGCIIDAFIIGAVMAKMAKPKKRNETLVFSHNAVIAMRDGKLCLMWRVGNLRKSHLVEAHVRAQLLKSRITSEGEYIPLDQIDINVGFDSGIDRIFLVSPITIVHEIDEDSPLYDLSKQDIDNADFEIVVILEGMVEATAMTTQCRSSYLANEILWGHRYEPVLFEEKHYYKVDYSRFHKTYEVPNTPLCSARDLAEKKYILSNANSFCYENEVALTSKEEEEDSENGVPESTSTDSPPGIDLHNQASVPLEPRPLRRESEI
HEK293 ctr = alters thallium flux in parental HEK293 cells, Kir2.1 counter-screen | AID 2105 | shares compounds with KCNQ2 enhance | FluxOR thallium flux fluorescence; 0% = unstimulated blank wells | hit rate 19% among 2,300 | FluxOR signal as % of negative control (100 = no effect), % at 10 µM;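 active = dye signal at least 3 control SD above or below untreated wells in both duplicates, raw fluorescence within 3, either direction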;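 note: percent is based on the flux ratio of peak minus minimum fluorescence over baseline F0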
CHO-K1 ctr = nonspecific thallium flux increase in parental CHO-K1, confirmation, counter-screen for KCNQ2 potentiator project, cell-based, FluxOR thallium flux, duplicate. shares compounds with KCNQ2 enhance. parental CHO-K1 cells, FluxOR thallium flux fluorescence; zero = vehicle mean+3SD, 100% = vehicle-minus-blank window. activity increase over 3SD of controls, % at 10 µM. hit rate 43% among 1,200;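 active = signal rise of at least 3 SD above the untreated control mean, in both duplicate wells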;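 note: counter screen of KCNQ2 potentiator hits so any rise reflects channel-independent effects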
KCNQ1 pot spec = human KCNQ1 channel potentiation off-target, confirmation, selectivity assay for KCNQ2 potentiator project, cell-based, CHO, FluxOR thallium flux; activation over 3SD threshold, % at 10 µM; shares compounds with KCNQ2 enhance; AID 2283, 2010; hit rate 28% among 1,200; CHO KCNQ1 stable, FluxOR thallium flux fluorescence; beyond 3SD, as % of vehicle-control signal;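 active = fluorescence ratio rise of at least 3 SD of vehicle wells above their mean, in both replicate wells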;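 note: 0% = vehicle mean plus 3 SD and 100% = vehicle minus unstimulated blank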
KCNQ2 pot confirm = rat KCNQ2 channel potentiators, confirmation, cell-based, CHO, FluxOR thallium flux, duplicate; shares compounds with KCNQ2 enhance; CHO-KCNQ2 cells, FluxOR thallium flux fluorescence; potentiation, less the hit threshold, % at 10 µM; hit rate 68% among 1,200; AID 2287, 2010;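 active = fluorescence ratio rising 3 SD or more over the vehicle control mean in both replicates, plus primary screen hit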;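 note: peak minus minimum thallium fluorescence divided by baseline after K/Tl stimulus; 0% = vehicle mean plus 3 SD and 100% = vehicle minus unstimulated blank difference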
Kir2-1 sel = mouse Kir2.1 channel activation off-target, confirmation, selectivity assay for KCNQ2 potentiator project, cell-based, HEK293, FluxOR thallium flux | hit rate 2% among 1,200 | AID 2345, 2010 | shares compounds with KCNQ2 enhance | HEK293 Kir2.1, FluxOR thallium flux fluorescence | activity over 3SD threshold, % at 10 µM;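 active = fluorescence ratio rise of at least 3 SD above the vehicle-control mean, seen in both replicates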;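 note: 0% = vehicle mean plus 3 SD and 100% = vehicle minus no-stimulus blank window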
KCNQ2 W236L pot = potentiators of retigabine-insensitive KCNQ2 W236L, mechanism study for KCNQ2 potentiator project, cell-based, rat KCNQ2 W236L, CHO, automated patch clamp; shares compounds with KCNQ2 enhance; AID 2558, 2010; hit rate 10% among 940; automated patch clamp current; current increase over 3SD of negative controls (%), active compounds read high, % at 25 µM;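 active = current increase at least 3 SD of the untreated controls above them in both duplicate recordings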
Starred values were filed as active, the others as inactive; i = inactive; · = no result given. This is a sample that favours compounds with a hit; in the whole collection about 1.6% have one here.

SMILES	KCNQ2 inh	KCNQ2 enhance	Kir21 confirm	HEK293 ctr	others
O=C(NCCc1nnc2ccc(NCCCN3CCOCC3)nn12)c1ccccc1F	i	·	·	·
COc1cc(Cl)cc2c1Sc1ccccc1/C2=C/CCN(C)C	-7*	-7	35.5%*	i
Cc1ccc2nc(CCc3nc4ccc(C)cc4[nH]3)[nH]c2c1	i	·	·	·
CC(C)CN(C(=O)COC(=O)CNC(=O)c1sc2ccccc2c1Cl)C1CCS(=O)(=O)C1 (centres undefined)	i	0.6	i	75.0%*
O=C1CC(N2CCC(Cc3ccccc3)CC2)C(=O)N1CCc1ccccc1 (centres undefined)	i	5.69*	i	i	CHO-K1 ctr=-6.5;KCNQ1 pot spec=-27.7;KCNQ2 pot confirm=7.5*;Kir2-1 sel=-32.1;KCNQ2 W236L pot=i
COc1cc(C2C(C#N)=C(N)OC3=C2C(=O)CC(C)(C)C3)cc2c1OCO2 (centres undefined)	i	1.18	·	·
O=C(NCc1cn2ccsc2n1)c1cccc(C(F)(F)F)c1	i	·	·	·
COCCNC(=O)CN(C(=O)CCC(=O)Nc1ccccn1)c1cc(C)ccc1C	i	·	·	·
C=CCn1c(-c2ccccc2)nc(=S)c2c1CCCC2	i	·	·	·
CCc1ccc(CCC(=O)Nc2ccc(C)cc2C)o1	i	6.01*	i	i	CHO-K1 ctr=-8.2;KCNQ1 pot spec=-8.5;KCNQ2 pot confirm=1.0*;Kir2-1 sel=-36.2;KCNQ2 W236L pot=i
Cc1ccc(NCC(=O)Nc2cccc(F)c2)cc1S(=O)(=O)N1CCCCCC1	i	0.23	·	·
Cc1ccc(C(=O)Sc2cccccc2=O)cc1	i	11.2*	·	·	CHO-K1 ctr=-11.7;KCNQ1 pot spec=-20.7;KCNQ2 pot confirm=84.7*;Kir2-1 sel=-45.6;KCNQ2 W236L pot=i
CCCCOc1ccc(N(CC(=O)NC2CCCCC2)C(=O)CCC(=O)Nc2ccccn2)cc1	i	·	·	·
Oc1ccccc1CN1CCN(C(O)(c2ccccc2)c2ccccc2)CC1	i	·	65.5%*	i
COc1ccccc1C1c2ccc3ccccc3c2Oc2ncn(CCN(C)C)c(=N)c21 (centres undefined)	i	·	·	·
COc1ccc(C2c3c(oc4ccccc4c3=O)C(=O)N2CCCN2CCOCC2)cc1 (centres undefined)	i	·	·	·
Cc1ccc(NC(=O)CCc2nnc3ccc(N4CCC(C)CC4)nn23)nc1	i	·	·	·
Cc1ccc(S(=O)(=O)/N=C/c2c(O)ccc3ccccc23)cc1	i	·	·	·
CCCc1ccccc1OCCNS(=O)(=O)c1cc2c(cc1C)OCC(=O)N2	i	2.17	64.5%*	i
CC(C)(C)OC(=O)NCCCCCc1nnc(SCc2ccc(F)cc2)o1	i	·	·	·
CCOc1ccccc1NC(=O)C(NCCN(C)C)c1ccccc1 (centres undefined)	i	1.84	·	·
O=S(=O)(NC1CC1)c1ccc(S(=O)(=O)N(Cc2ccccn2)C2CC2)cc1	i	0.19	·	·
Cc1ccnc(NC(=O)c2ccc(S(=O)(=O)NCc3ccco3)cc2)c1	i	·	·	·

Screening data (PubChem)
